In the library only some 13% were active in any assay of this set; here they are far more common.
USP30 block = inhibitors of human USP30 deubiquitinase. Q70CQ3. purified USP30, Ub-rhodamine cleavage fluorescence. inhibition, % at 25 µM. 47,000 tested, 5.3% active. AID 1645860
USP8 block = inhibitors of human USP8 deubiquitinase; P40818; purified USP8, Ub-rhodamine cleavage fluorescence, 30 min; inhibition, % at 20 µM; 47,000 tested, 4.2% active
USP10 inh = inhibitors of human USP10 deubiquitinase; purified USP10, Ub-rhodamine fluorescence, 60 min; inhibition, % at 20 µM; 47,000 tested, 1.1% active; AID 1645856
USP7 block = human USP7 deubiquitinase inhibition | inhibition, % at 20 µM | 47,000 tested, 0.3% active | purified USP7, Ub-rhodamine cleavage fluorescence | Q93009
Target sequence (Q93009 whole entry, looked up): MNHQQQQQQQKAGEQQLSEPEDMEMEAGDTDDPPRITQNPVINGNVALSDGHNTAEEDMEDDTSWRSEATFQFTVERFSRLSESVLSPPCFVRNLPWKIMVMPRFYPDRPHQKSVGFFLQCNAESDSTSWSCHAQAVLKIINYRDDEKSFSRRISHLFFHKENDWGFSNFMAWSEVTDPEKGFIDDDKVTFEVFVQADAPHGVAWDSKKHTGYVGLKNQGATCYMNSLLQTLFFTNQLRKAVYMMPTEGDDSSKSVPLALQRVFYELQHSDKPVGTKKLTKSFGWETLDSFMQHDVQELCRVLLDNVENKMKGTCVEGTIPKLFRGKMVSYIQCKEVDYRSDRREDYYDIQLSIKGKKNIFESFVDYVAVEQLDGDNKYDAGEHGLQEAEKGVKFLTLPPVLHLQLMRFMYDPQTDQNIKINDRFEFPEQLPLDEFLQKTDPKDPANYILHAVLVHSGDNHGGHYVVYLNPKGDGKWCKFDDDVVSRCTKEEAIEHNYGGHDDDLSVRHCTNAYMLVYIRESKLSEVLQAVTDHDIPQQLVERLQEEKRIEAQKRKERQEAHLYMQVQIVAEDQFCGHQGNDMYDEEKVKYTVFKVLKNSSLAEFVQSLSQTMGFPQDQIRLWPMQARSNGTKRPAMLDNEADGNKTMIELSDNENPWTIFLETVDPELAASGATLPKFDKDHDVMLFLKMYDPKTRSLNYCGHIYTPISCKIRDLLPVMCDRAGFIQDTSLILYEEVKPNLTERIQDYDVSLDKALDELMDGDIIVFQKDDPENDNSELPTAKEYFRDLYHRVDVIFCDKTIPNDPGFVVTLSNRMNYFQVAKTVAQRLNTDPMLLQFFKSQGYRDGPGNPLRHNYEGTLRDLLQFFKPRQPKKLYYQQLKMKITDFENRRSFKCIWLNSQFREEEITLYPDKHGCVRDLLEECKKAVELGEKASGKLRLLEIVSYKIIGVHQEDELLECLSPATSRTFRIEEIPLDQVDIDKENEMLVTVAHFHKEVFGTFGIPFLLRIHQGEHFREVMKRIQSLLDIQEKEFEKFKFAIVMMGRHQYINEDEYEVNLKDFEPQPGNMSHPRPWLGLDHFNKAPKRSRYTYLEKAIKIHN
UCHL1 block = inhibitors of human UCHL1 deubiquitinase; P09936; purified UCHL1, Ub-rhodamine cleavage fluorescence; inhibition, % at 20 µM; 47,000 tested, 0.2% active; AID 1645859
USP17 block = inhibitors of human USP17 deubiquitinase | AID 1645855 | 47,000 tested, 6.5% active | A8MUK1 | inhibition, % at 50 µM | purified USP17, Ub-rhodamine cleavage fluorescence, 3 h
Active calls of the source: *. No stated cut-off is given here; in the data, active means inhibition above about 30%; inactive means the rest.

For CCOc1ccc2nc(N3C(=O)c4oc5ccccc5c(=O)c4C3c3ccco3)sc2c1 (configuration not stated) the results were USP30 block -76, USP8 block 6, USP10 inh 0, USP7 block -22, UCHL1 block 0 and USP17 block -5.
CC1CCN(Cc2nnc(-c3cn(CC(=O)NC4CCCCC4)c4ccccc34)o2)CC1 was read as USP30 block 60*, USP8 block 8, USP10 inh 9, USP7 block 3, UCHL1 block 4 and USP17 block 35*.
Cn1nc(C(=O)Nc2ccccc2C#N)c2c1-c1ccccc1OC2 was read as USP30 block 0, USP8 block 0, USP10 inh 5, USP7 block 3, UCHL1 block -1 and USP17 block 10.
Screening CC(=O)N1c2ccccc2NC2=C(C(=O)CC(c3ccco3)C2)C1c1ccc(Cl)cc1 (configuration not stated) returned USP30 block -56, USP8 block 43*, USP10 inh -1, USP7 block -20, UCHL1 block -1 and USP17 block 18.
For CN(C)c1cccc(C(=O)N(C(=O)c2cccc(N(C)C)c2)c2ncccn2)c1 the results were USP30 block -16, USP8 block -97, USP10 inh 1, USP7 block -5, UCHL1 block -1 and USP17 block -18.
Screening Cc1ccc(Nc2nc(Nc3ccc(F)cc3)nc3nccnc23)cc1C returned USP30 block inactive, USP8 block -335, USP10 inh -4, USP7 block -150, UCHL1 block -157 and USP17 block -123.
For CC(=O)c1cccc(NC(=O)c2ccc3noc(-c4ccc(F)cc4)c3c2)c1 the results were USP30 block 41*, USP8 block -42, USP10 inh 0, USP7 block -3, UCHL1 block -2 and USP17 block 0.
Screening COc1ccc(C2OC(c3ccccc3)C(C)N2C)cc1 (configuration not stated) returned USP30 block -17, USP8 block 0, USP10 inh -1, USP7 block -3, UCHL1 block -1 and USP17 block -3.
Screening CCNC(=O)N1CCC2(C1)c1ccccc1S(=O)(=O)N2Cc1ccc(OC)cc1 (configuration not stated) returned USP30 block -8, USP8 block 4, USP10 inh 0, USP7 block -2, UCHL1 block -3 and USP17 block -2.
For Cc1sc2ncnc(SCC(=O)c3cc(C)n(Cc4ccco4)c3C)c2c1C the results were USP30 block -142, USP8 block 63*, USP10 inh 2, USP7 block -2, UCHL1 block -1 and USP17 block 39*.
Clc1ccc2c(Nc3ccc4c(c3)OCO4)ccnc2c1 was read as USP30 block 53*, USP8 block -66, USP10 inh 7, USP7 block 6, UCHL1 block 5 and USP17 block 56*.
`CSc1ncccc1C(=O)OCc1ccccc1` gave USP30 block -3, USP8 block 1, USP10 inh 6, USP7 block -7, UCHL1 block 74* and USP17 block 1.
Screening O=C(NCc1ccco1)c1ccc(Cn2c(SCc3ccccc3)nc3ccncc32)cc1 returned USP30 block 74*, USP8 block 35*, USP10 inh 0, USP7 block 59*, UCHL1 block 3 and USP17 block 88*.
Screening CCOC(=O)c1ccc(N(C(=O)Cn2nnc3ccccc32)C(C(=O)NC(C)(C)C)c2cc(OC)c(OC)c(OC)c2)cc1 (configuration not stated) returned USP30 block 30, USP8 block -16, USP10 inh 29, USP7 block 0, UCHL1 block -1 and USP17 block 30*.
CCC(=NCc1ccccc1)c1cccc(OC)c1O was read as USP30 block 2, USP8 block 3, USP10 inh 2, USP7 block -1, UCHL1 block 0 and USP17 block -4.
`O=C(O)CC(NC(=O)c1cnn(Cc2ccccc2)c1)c1ccccc1` (configuration not stated) gave USP30 block 5, USP8 block -9, USP10 inh -2, USP7 block -3, UCHL1 block -3 and USP17 block -6.
COc1ccc(NC(=O)Cn2cc(C(=O)c3ccc(F)cc3)c(=O)c3cc(C)ccc32)cc1 was read as USP30 block 32*, USP8 block 23, USP10 inh 41*, USP7 block 16, UCHL1 block 8 and USP17 block 75*.
Screening CCc1ccc(NC(=O)Cn2c(C)cc(=O)n3nc(C(F)(F)F)nc23)cc1 returned USP30 block 3, USP8 block 3, USP10 inh 3, USP7 block 4, UCHL1 block 0 and USP17 block 4.
Screening Cc1ccc(CNC(=O)[C@H](C)NC(=O)N2CCn3c2nc2ccccc23)cc1 returned USP30 block 80*, USP8 block -20, USP10 inh 3, USP7 block 1, UCHL1 block -1 and USP17 block 65*.
`COc1ccc(CCNC(=O)c2cnn(-c3ccc(F)cc3F)c2C2CCNCC2)c(OC)c1` gave USP30 block 1, USP8 block -135, USP10 inh -4, USP7 block -4, UCHL1 block -4 and USP17 block -33.
`Cc1c(C)c(C)c2[nH]c(-c3ccc4c(c3)OCO4)nc2c1C` gave USP30 block 49*, USP8 block 10, USP10 inh -1, USP7 block 10, UCHL1 block 4 and USP17 block 47*.
For CC1=C(C(=O)Nc2cccnc2)C(c2cccc(OCc3ccccc3)c2)n2nnnc2N1 (configuration not stated) the results were USP30 block 21, USP8 block 37*, USP10 inh 18, USP7 block 3, UCHL1 block -3 and USP17 block 10.
Cc1ccccc1Nc1nnc(SCC(=O)Nc2ccc(Cl)cc2F)s1 was read as USP30 block -2, USP8 block 11, USP10 inh 1, USP7 block 3, UCHL1 block 0 and USP17 block 2.
`CCS(=O)(=O)N1CCC(c2c(C)n(Cc3cccc(OC)c3)c3ccccc23)CC1` gave USP30 block -329, USP8 block -56, USP10 inh -2, USP7 block -23, UCHL1 block -16 and USP17 block -65.
`COc1ccc(-c2cc(C(=O)OCC(=O)NC(C)c3ccccc3)c3ccccc3n2)cc1OC` (configuration not stated) gave USP30 block -38, USP8 block -5, USP10 inh -4, USP7 block 2, UCHL1 block 2 and USP17 block 10.
Screening O=C(C1CCC1)N1CCOC(c2ncc(Cc3ccc(F)cc3)o2)C1 (configuration not stated) returned USP30 block -14, USP8 block -3, USP10 inh 3, USP7 block -1, UCHL1 block -2 and USP17 block -14.

Assay outcomes: PubChem BioAssay, Buhrlage Lab, Dana-Farber Cancer Institute and Novartis Institutes for BioMedical Research (Cambridge, Mass)
